# In the library only some 3.7% were active in any assay of this set; here they are far more common.
# BoNT A protease = BoNT A light chain protease inhibition. multiplex microsphere protease substrate cleavage, flow cytometry. inhibition, % at 10 µM. 0.17% of 360,000 active. AID 588499; further: plate controls were buffer without enzyme for full effect and enzyme alone for no effect
# BoNT F protease = inhibitors of Botulinum neurotoxin F light chain protease. inhibition, % at 10 µM. 0.22% of 360,000 active. Multiplex microsphere protease cleavage assay, flow cytometry; in the data active means inhibition above about 35%, passing the limit was not always enough; inconclusive means no clear call, values can overlap the other calls; further: plate controls were buffer without enzyme for full effect and enzyme alone for no effect
# Bead autofluor = compound fluorescence in toxin protease inhibitor counterscreen. compound autofluorescence counterscreen, microsphere flow cytometry; stronger effect = higher value. fluorescence intensity (concentration not given with the values). 3.1% of 360,000 active. AID 624483; in the data active means fluorescence intensity above about 16000; inconclusive means no clear call, values can overlap the other calls
# BH1578 lux ind = induces V. cholerae light production without autoinducers | V. cholerae BH1578 lux reporter, luminescence, 6 h | activation, % at 18.7 µM | 0.16% of 350,000 active; in the data active means activation mostly above about 9.7%, no sharp cut-off; inconclusive means no clear call, values can overlap the other calls; inactive means mostly below about 3.7%
# BJeLR viability = kills HRASV12-expressing BJeLR cells; 0.17% of 300,000 active; AID 1554; BJeLR (HRASV12) viability, CellTiter-Glo ATP luminescence, 48 h; inhibition, % (no concentration beside the values); in the data active means inhibition above about 50%; inconclusive means no clear call, values can overlap the other calls
# Anthrax LF prot = blocks Bacillus anthracis lethal factor protease | P15917 | multiplex microsphere protease cleavage assay, LF | inhibition, % at 10 µM | 0.12% of 360,000 active; further: plate controls were buffer without enzyme for full effect and enzyme alone for no effect
# Target sequence (P15917 whole entry, looked up): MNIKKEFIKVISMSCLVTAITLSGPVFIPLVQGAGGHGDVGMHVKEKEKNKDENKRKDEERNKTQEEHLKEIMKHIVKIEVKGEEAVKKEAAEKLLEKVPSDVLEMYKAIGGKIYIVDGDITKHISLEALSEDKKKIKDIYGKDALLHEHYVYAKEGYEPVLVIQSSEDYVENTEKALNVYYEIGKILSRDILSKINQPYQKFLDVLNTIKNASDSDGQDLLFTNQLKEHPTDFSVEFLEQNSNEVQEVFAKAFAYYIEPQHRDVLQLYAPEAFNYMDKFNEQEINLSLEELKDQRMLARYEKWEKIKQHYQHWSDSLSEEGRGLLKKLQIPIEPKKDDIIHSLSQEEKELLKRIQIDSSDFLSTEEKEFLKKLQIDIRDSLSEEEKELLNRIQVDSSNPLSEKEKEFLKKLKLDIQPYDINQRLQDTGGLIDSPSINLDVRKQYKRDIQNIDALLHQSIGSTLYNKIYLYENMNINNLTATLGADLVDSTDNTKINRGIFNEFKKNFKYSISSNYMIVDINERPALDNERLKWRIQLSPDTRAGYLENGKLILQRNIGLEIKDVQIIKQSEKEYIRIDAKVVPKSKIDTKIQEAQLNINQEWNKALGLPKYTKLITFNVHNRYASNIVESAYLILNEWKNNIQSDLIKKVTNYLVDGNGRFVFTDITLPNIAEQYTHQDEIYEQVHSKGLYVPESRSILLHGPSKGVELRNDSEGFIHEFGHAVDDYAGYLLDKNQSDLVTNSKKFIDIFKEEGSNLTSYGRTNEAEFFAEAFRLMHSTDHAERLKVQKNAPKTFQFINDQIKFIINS
# Numbers without * were called inactive; i = inactive; ? = inconclusive; / = not tested or not shown; ! = not active in a repeat. Unless noted, no stated cut-off is given here; in the data, active means inhibition above about 30%; inconclusive means no clear call, values can overlap the other calls; inactive means below that.
SMILES,BoNT A protease,BoNT F protease,Bead autofluor,BH1578 lux ind,BJeLR viability,Anthrax LF prot
COc1ccc(CN(Cc2cc3cc(C)ccc3[nH]c2=O)C(=O)N(C)C)cc1,0,12,4427,i,-10,2
CC(C)(C)c1ccc(C(=O)c2c[nH]c(C(=O)NCCCn3ccnc3)c2)cc1,?,-12,24832*,i,-8,-1
Nc1nonc1C(=O)NCCNCc1cc(Br)ccc1OCc1ccc(F)cc1,?,-14,19634*,-1,8,-9
C/C(N)=C(/C#N)C(=O)CSc1nnc(Nc2cccc(C)c2)s1,0,0,17498*!,0,9,0
N#CCc1ccc(C(=O)c2ccccc2F)s1,1,-4,2136,25*,-9,2
CNc1cnc(-c2ccsc2)cn1,0,0,3395,i,/,-2
COC(=O)c1ccccc1NC(=O)C1CC=CCC1C(=O)O (stereo not given),1,5,3678,i,-1,1
O=C(NCC1CCCCC1)c1ccc2nc([C@@H]3O[C@H](CO)[C@@H](O)[C@H]3O)[nH]c2c1,0,2,3711,i,/,1
CC1=C(C(=O)N(C)C)CC(CC(=O)NCc2cccc3ccccc23)C(=O)N1Cc1ccc(F)cc1 (stereo not given),0,1,6185,/,/,-1
O=C(Nn1c(O)c(C=C2N=c3ccccc3=N2)sc1=S)c1ccc(Cl)cc1,?,58*,13151,i,-4,70*
O=C(NCCCN1CCCC1=O)C(=O)NCC1OCCN1S(=O)(=O)c1cc(F)ccc1F (stereo not given),-1,-1,3831,-1,/,-8
CCCSc1nnc(CSc2nc3ccccc3s2)n1-c1ccccc1,-1,-6,17205*,i,1,-3
C=C(C)C1CC=C(C)/C(=N/NC(=O)CNc2ccc(C)cc2C)C1 (stereo not given),-1,-4,2457,0,-11,-1
O=C(Nc1sccc1C(=O)NCc1ccco1)c1cccnc1,?,-1,16659*,-1,-8,3
CCN1CCN(C(c2cc3cccc(C)c3[nH]c2=O)c2nnnn2Cc2ccccc2)CC1 (stereo not given),0,-7,4541,-1,12,1
O=C(c1cccc(Br)c1)c1cn(-c2ccccc2)nc1C(=O)c1ccccc1,?,-15,24853*,i,-7,-7
O=C(NC1=NCCS1)c1cccs1,-2,-4,4826,i,-5,-5
COC(=O)[C@]12CCCCC=C1N(Cc1ccco1)C(=O)[C@H](CC(=O)N1CCOCC1)C2,0,-1,5653,/,/,8
CCC(O)(Cc1ccccn1)Cc1ccccn1,0,1,3966,-6,/,2
Cc1ccc2ccccc2c1C(O)c1ncc(-c2cccc(F)c2)[nH]1 (stereo not given),0,-2,2945,-1,/,-7
CS(=O)(=O)N(CC(=O)N1CCCC1)c1cc(Cl)c(Cl)cc1Cl,3,2,22315*,i,2,-2
CCCCC1CC2=C(C(=O)OC(C)(C)O2)C(c2ccc(F)cc2)O1 (stereo not given),-2,-33,5791,/,/,4
COCC(=O)Nc1sc2c(c1C(=O)OC)C(C(=O)OC)CC2 (stereo not given),-1,-5,20588*,i,8,-2
COc1cc(-c2noc(-c3cccc(Cl)c3)n2)cc(OC)c1OC,1,2,22311*,i,4,-2
CCN(CC)S(=O)(=O)c1cccc(C(=O)NC(C)C(c2cccs2)N2CCCC2)c1 (stereo not given),1,4,17341*,0,0,4
SMILES,BoNT A protease,BoNT F protease,Bead autofluor,BH1578 lux ind,BJeLR viability,Anthrax LF prot
O=C1OCC(Cn2c3ccccc3c3ccccc32)O1 (stereo not given),1,2,23400*,i,-5,1
Cn1nc(C(C)(C)C)cc1C(=O)Nc1nc2c(s1)C(=O)CC(C)(C)C2,0,2,22625*,i,11,1
Cn1c(CCNC(=O)c2cccs2)nnc1SCC(=O)N1CCN(c2ccccc2)CC1,?,1,23569*,-1,-4,0
CC(C)(C)NC(=O)CN(C(=O)Cn1nnc(-c2ccccc2F)n1)c1cccc2c1CCCC2,-1,-2,17013*,-3,-2,-1
O=C(C[C@H]1C(=O)N(CCc2ccccc2)C[C@@H]1c1ccccc1)Nc1ccccc1,0,1,3553,i,/,0
O=C(Nc1c(Cl)cc(Cl)cc1-c1nc2ccccc2s1)c1ccc(Br)o1,?,-6,17431*,0,-6,0
CCCOc1ccc(-c2nnn(CC(=O)OCC)n2)cc1,-1,-1,22991*,i,-3,-6
COc1cc(/C=C/C(=O)O)ccc1O,-1,-19,5977,0,-3,-1
O=C(c1ccncc1)N1CCN(C(=O)c2ccncc2)CC1,-1,-3,22332*,0,4,-5
COc1ccccc1-n1nnnc1SCC(=O)Nc1ccccn1,4,5,19311*,-1,-7,-10
CCOc1cc(S(=O)(=O)N2CCCCC2)ccc1F,2,3,22074*,0,-17,-2
CN1C(=O)NC(=O)C2(Cc3ccccc3N3CCOCC32)C1=O (stereo not given),?,-6,17659*,i,18,3
CC1(C)N=C(c2ccc(Cl)cc2)C(=O)N1,0,-4,23886*,-1,-10,-2
CN(C)c1ccc(-c2noc(C3CCN(S(=O)(=O)c4cccc(Cl)c4)CC3)n2)cc1,?,-11,17481*,i,-2,-6
N#Cc1ccc(S(=O)(=O)N2CCCCC2c2cc(C(=O)Nc3cccc4c3CCCC4)no2)cc1 (stereo not given),0,-5,3619,i,/,-2
CSc1ccc(CNC(=O)C2(C)CCCN(C(C)C)C2)cc1 (stereo not given),0,5,3689,0,/,4
COC(=O)c1cc(NC(=O)c2ccc(OC)cc2)c(=O)oc1C,-1,-4,4881,0,3,0
CCN(CC)C(=O)c1sc2nc(-c3cccs3)cc(-c3cccs3)c2c1N,11,-6,4184,3,-4,2
CC(OC(=O)C1CC=CCC1C(N)=O)C(Cl)=C(Cl)Cl (stereo not given),2,2,22015*,-2,-1,0
Oc1c(CN2CCc3ccccc3C2)cc(Cl)c2cccnc12,-2,-16,5383,1,65*,-11
CC(C)(C)n1nnnc1C(c1cc2cc3c(cc2[nH]c1=O)OCO3)N1CCN(c2ccccc2)CC1 (stereo not given),2,-15,6098,i,3,-2

# Compound activity from PubChem BioAssay.
